# Laboratory results published in PubChem BioAssay (Tox21).
# The source made the active and inactive calls. Where a call stands in place of a potency, no number is given. The call rests on the fitted dose curve; in most records, active means well fitted curve in the direction sought with a large enough effect in the repeat runs; inconclusive means weak or mixed curves; inactive means flat fitted curve, though single readings scatter.
# Assay: qHTS assay to test for compound auto fluorescence at 535 nm (green) in HepG2 cells (AID 720675)
# Conditions: green autofluorescence 485/535 nm, 1 h; series mostly up to 91.3 µM
SMILES,outcome,"fluorescence, % of fluorescein control"
NC1[C@H]2CN(c3nc4c(cc3F)c(=O)c(C(=O)O)cn4-c3ccc(F)cc3F)C[C@@H]12 (stereo not given in full),inactive,–
CC(C)COCC(CN(Cc1ccccc1)c1ccccc1)N1CCCC1 (stereo not given),inactive,–
C=C(C)CCCC(C)CCO (stereo not given),inactive,–
C=CC(=O)[O-].C=CC(=O)[O-].[Zn+2],inactive,–
CCC(OCCCOC)OC(C)=O (stereo not given),inactive,–
O=C1c2ccccc2C(=O)C1(O)O,inactive,–
CCOC(=O)c1ccc(OCCN2C[C@H](O)[C@@H](O)[C@H](O)[C@H]2CO)cc1,inactive,–
CC=C(Cl)Cl,inactive,–
CC(C)C=O,inactive,–
CCCCCCNC(=O)n1cc(F)c(=O)[nH]c1=O,inactive,–
COc1ccccc1N1CCN(CCCCNC(=O)c2ccc(-c3ccc(C(C)=O)cc3)cc2)CC1,inactive,–
CCn1cc(C(=O)O)c(=O)c2cc(F)c(N3CCNCC3)cc21,inactive,–
CCCCCCCCCCC(=O)O,inactive,–
O=C1NC(=O)c2cc([N+](=O)[O-])ccc21,inactive,–
OC(CCN1CCCC1)(c1ccccc1)C1CCCCC1 (stereo not given),–,0.0313% [at 18.6 µM] (inactive)
O=C(CCc1ccc(O)cc1)c1c(O)cc(O)cc1O,inactive,–
CC(=O)OCC[N+](C)(C)C,inactive,–
CCC=CC#N,inactive,–
O=c1c(O)c(-c2ccc(O)cc2)oc2cc(O)cc(O)c12,inactive,–

SMILES,outcome,"fluorescence, % of fluorescein control"
CC/C=C1/OC(=O)c2ccccc21,inactive,–
CC(=O)Nc1ccc(C)cc1C,inactive,–
CN1CCCN=C1COC(=O)C(O)(c1ccccc1)C1CCCCC1 (stereo not given),inactive,–
O=C1c2ccccc2C(=O)c2c(O)c(O)cc(O)c21,inactive,–
CC(CCC(=O)O)C(=O)O (stereo not given),inactive,–
C(=C\c1ccccc1)/c1ccccc1,inactive,–
C=C(C)C(=O)OCCCCCCCCCCCCC,inactive,–
CCC1NC(=O)c2cc(S(N)(=O)=O)c(Cl)cc2N1 (stereo not given),–,0.161% [at 18.6 µM] (inactive)
CC(C)C(O)(c1ccc(OC(F)(F)F)cc1)c1cncnc1 (stereo not given),inactive,–
C1C[C@@H]2[C@H]3CC[C@H](C3)[C@@H]2C1,inactive,–
C=C(C)[C@@H]1CCC2=CCC[C@@H](C)[C@]2(C)C1,inactive,–
Clc1cc(Cl)nc(Cl)n1,inactive,–
O[C@@H]1CO[C@H]2[C@@H]1OC[C@@H]2O,inactive,–
COc1cc(C(=O)NCCCCCC(=O)O)cc(OC)c1OC,inactive,–
CC(=O)[C@H]1[C@H](C#N)C[C@H]2[C@@H]3CC=C4C[C@@H](O)CC[C@]4(C)[C@H]3CC[C@@]21C,inactive,–
O=c1[nH]c2ccc(Cl)cc2o1,inactive,–
CCC(=O)OC,inactive,–
C=CC(=O)OCC1CC2CC1C1CCC(COC(=O)C=C)C21 (stereo not given),inactive,–
Cc1cc2c(OCC(CNC(C)(C)C)OC(=O)c3ccccc3)cccc2[nH]1 (stereo not given),inactive,–

# Assay: qHTS assay to test for compound auto fluorescence at 460 nm (blue) in HEK293 cells (AID 720678)
# Conditions: blue autofluorescence 405/460 nm; series mostly up to 91.3 µM
# Outline: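 Cells were seeded and left to adhere for 4-5 hr at 37C. Compounds were then pin-transferred. After an overnight incubation at 37C under 5% CO2, intrinsic fluorescence at 405/460 nm was measured and referenced to triamterene.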
SMILES,Potency,"fluorescence, % of triamterene"
NC1[C@H]2CN(c3nc4c(cc3F)c(=O)c(C(=O)O)cn4-c3ccc(F)cc3F)C[C@@H]12 (stereo not given in full),inactive,–
CC(C)COCC(CN(Cc1ccccc1)c1ccccc1)N1CCCC1 (stereo not given),inactive,–
CCC(OCCCOC)OC(C)=O (stereo not given),inactive,–
O=C1c2ccccc2C(=O)C1(O)O,inactive,–
CCOC(=O)c1ccc(OCCN2C[C@H](O)[C@@H](O)[C@H](O)[C@H]2CO)cc1,inactive,–
CC=C(Cl)Cl,inactive,–
CC(C)C=O,inactive,–
CCCCCCNC(=O)n1cc(F)c(=O)[nH]c1=O,inactive,–
COc1ccccc1N1CCN(CCCCNC(=O)c2ccc(-c3ccc(C(C)=O)cc3)cc2)CC1,inactive,–
CCn1cc(C(=O)O)c(=O)c2cc(F)c(N3CCNCC3)cc21,inactive,–
CCCCCCCCCCC(=O)O,inactive,–
O=C1NC(=O)c2cc([N+](=O)[O-])ccc21,inactive,–
O=C(CCc1ccc(O)cc1)c1c(O)cc(O)cc1O,inactive,–
CC(=O)OCC[N+](C)(C)C,inactive,–
CCC=CC#N,inactive,–
O=c1c(O)c(-c2ccc(O)cc2)oc2cc(O)cc(O)c12,inactive,–

SMILES,Potency,"fluorescence, % of triamterene"
CC/C=C1/OC(=O)c2ccccc21,inactive,–
CC(=O)Nc1ccc(C)cc1C,inactive,–
CN1CCCN=C1COC(=O)C(O)(c1ccccc1)C1CCCCC1 (stereo not given),inactive,–
O=C1c2ccccc2C(=O)c2c(O)c(O)cc(O)c21,inactive,–
CC(CCC(=O)O)C(=O)O (stereo not given),inactive,–
C=C(C)C(=O)OCCCCCCCCCCCCC,inactive,–
CCC1NC(=O)c2cc(S(N)(=O)=O)c(Cl)cc2N1 (stereo not given),–,-0.286% [at 18.6 µM] (inactive)
CC(C)C(O)(c1ccc(OC(F)(F)F)cc1)c1cncnc1 (stereo not given),inactive,–
C1C[C@@H]2[C@H]3CC[C@H](C3)[C@@H]2C1,inactive,–
Clc1cc(Cl)nc(Cl)n1,inactive,–
COc1cc(C(=O)NCCCCCC(=O)O)cc(OC)c1OC,inactive,–
CC(=O)[C@H]1[C@H](C#N)C[C@H]2[C@@H]3CC=C4C[C@@H](O)CC[C@]4(C)[C@H]3CC[C@@]21C,inactive,–
O=c1[nH]c2ccc(Cl)cc2o1,inactive,–
CCC(=O)OC,inactive,–
C=CC(=O)OCC1CC2CC1C1CCC(COC(=O)C=C)C21 (stereo not given),inactive,–
Cc1cc2c(OCC(CNC(C)(C)C)OC(=O)c3ccccc3)cccc2[nH]1 (stereo not given),inactive,–
